Measured values reported in PubChem BioAssay (EPA / NIEHS).
“And” between values parts separate entries of the source, which are not always exact repeats. Identical values can stand only once. Records with an inconclusive call do not appear. Some compounds were tested as several samples or in several runs, with calls that do not always agree. The source made the active and inactive calls. The calls were made as follows, unless noted: active = hit-call score of the fitted dose curve at least 0.9, where 1 is the maximum; inactive = score below 0.9.

Key:
[1] = BSK_3C_VCAM1: BioMAP Diversity Plus: 3C Assay for Vascular cell adhesion molecule 1 (VCAM1) Biomarker Activity (AID 2282999); settings: BioMAP 3C HUVEC, VCAM1 ELISA, cytokine-stimulated; actives raise or lower the signal
How it was run: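 HUVEC primary cells, 24 h compound exposure; VCAM-1 by ELISA; gain/loss of signal fitted bidirectionally vs DMSO baseline.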

[2] = BSK_4H_Eotaxin3: BioMAP Diversity Plus: 4H Assay for Eotaxin 3 Biomarker Activity (AID 2283000); settings: primary human endothelial cells (HUVEC); actives raise or lower the signal
How it was run: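 Readout is Eotaxin-3 (CCL26) level by ELISA in primary human umbilical vein endothelial cells harvested 24 h after chemical exposure; activity fitted in both directions against DMSO control.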

[3] = target: human Peroxisome Proliferator-activated Receptor delta (PPARd), PPARD (gene 5467) (UniProt Q03181); assay: ATG_PPARd_TRANS: Attagene TRANS-FACTORIAL HepG2 Assay for human Peroxisome Proliferator-activated Receptor delta (PPARd) (AID 2283002; active = hit-call score of the fitted dose curve at least 0.9, where 1 is the maximum)
How it was run: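 HepG2 cells transiently transfected with GAL4-UAS multiplexed reporter units driven by exogenous chimeric NR-GAL4 proteins; 24 h compound exposure. Reporter mRNA measured by RT-PCR, 6-FAM primer extension, HpaI digestion and capillary electrophoresis; gain of signal fitted relative to DMSO.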

[4] = read-out: Intercellular Adhesion Molecule 1 (ICAM1), ICAM1 (gene 3383); assay: BSK_3C_ICAM1: BioMAP Diversity Plus: 3C Assay for Intercellular Adhesion Molecule 1 (ICAM1) Biomarker Activity (AID 2283003); settings: primary human endothelial cells (HUVEC); actives raise or lower the signal
How it was run: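 Chemicals are dosed onto primary human umbilical vein endothelium (3C system). After 24 h, ICAM-1 is measured by ELISA, and responses are fitted bidirectionally relative to DMSO.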

[5] = target: human Retinoic Acid Receptor beta (RARb), RARB (gene 5915) (UniProt P10826); assay: ATG_RARb_TRANS: Attagene TRANS-FACTORIAL HepG2 Assay for human Retinoic Acid Receptor beta (AID 2283004; active = hit-call score of the fitted dose curve at least 0.9, where 1 is the maximum)
How it was run: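 Readout is reporter mRNA induction: RNA reverse-transcribed, PCR-amplified, FAM-labelled, HpaI-cut and resolved by capillary electrophoresis. Transiently transfected HepG2 cells carrying exogenous NR–Gal4 chimeras were dosed for 24 h; activity fitted upward relative to DMSO.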

[6] = target: Retinoic acid receptor alpha (Homo sapiens) (UniProt P10276); assay: ATG_RARa_TRANS: Attagene TRANS-FACTORIAL HepG2 Assay for human Retinoic Acid Receptor alpha (RARa) (AID 2283005; active = hit-call score of the fitted dose curve at least 0.9, where 1 is the maximum;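 as to AC50: potency for increased reporter signal meaning RARa activation over DMSO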)
How it was run: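 HepG2 transiently transfected with multiplex GAL4-UAS reporter units including a human RARa–GAL4 chimera; 24 h compound exposure. Reporter mRNA quantified by RT-PCR, 6-FAM labeling and capillary electrophoresis; gain of signal versus DMSO.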

[7] = BSK_3C_Proliferation: Cell Proliferation Assessment in the BioMAP Diversity Plus: 3C Assay (AID 2283006); settings: primary human endothelial cells (HUVEC);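 as to AC50: potency may reflect either rise or fall in cell number versus DMSO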
How it was run: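 Cells (human umbilical vein endothelial, sub-confluent) receive test chemical; after 48 h they are fixed in 10% trichloroacetic acid, stained with 0.1% SRB and read at 560 nm. Activity is referenced to DMSO, fitting increases and decreases.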

[8] = target: Peroxisome proliferator-activated receptor gamma (Homo sapiens) (UniProt P37231); assay: ATG_PPARg_TRANS: Attagene TRANS-FACTORIAL HepG2 Assay for human Peroxisome Proliferator-activated Receptor-gamma (PPARg) (AID 2283007; active = hit-call score of the fitted dose curve at least 0.9, where 1 is the maximum)
How it was run: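 HepG2 cells transiently transfected with multiplexed GAL4-UAS reporter units and exogenous chimeric NR-Gal4 proteins; reporter mRNA quantified after 24 h compound exposure by RT-PCR, fluorescent labelling, HpaI digestion and capillary electrophoresis; gain-of-signal fitted versus DMSO baseline.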

[9] = target: Nuclear receptor subfamily 1 group I member 2 (Homo sapiens) (UniProt O75469); assay: ATG_PXR_TRANS: Attagene TRANS-FACTORIAL HepG2 Assay for human Pregnane X Receptor (PXR) (AID 2283008; active = hit-call score of the fitted dose curve at least 0.9, where 1 is the maximum)
How it was run: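 Transient HepG2 transfectants carrying multiplexed reporter transcription units; PXR activity read through a Gal4 chimera. 24 h exposure. RT-PCR/CE fluorescence; upward curve fit referenced to DMSO.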

[10] = target: Retinoic acid receptor RXR-alpha (Homo sapiens) (UniProt P19793); assay: ATG_RXRa_TRANS: Attagene TRANS-FACTORIAL HepG2 Assay for human Retinoid X Receptor alpha (RXRa) (AID 2283012; active = hit-call score of the fitted dose curve at least 0.9, where 1 is the maximum)
How it was run: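 Measures exogenous chimeric NR-GAL4 activity in transfected HepG2 liver cells after 24 h of dosing. Induced reporter mRNA was detected by RT-PCR with capillary electrophoresis, and gain of signal was analysed against DMSO.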

[11] = target: human Thyroid Receptor alpha (THRa1), THRA (gene 7067) (UniProt P10827); assay: ATG_THRa1_TRANS: Attagene TRANS-FACTORIAL HepG2 Assay for human Thyroid Receptor alpha (THRa1) (AID 2283014; active = hit-call score of the fitted dose curve at least 0.9, where 1 is the maximum)
How it was run: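 Transient HepG2 transfection, NR-Gal4 chimera driving GAL4-UAS reporters; 24 h compound exposure; total RNA, oligo(dT) RT, PCR, fluorescent primer extension, capillary electrophoresis. Upward direction vs DMSO control.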

[12] = read-out: E-selectin (Homo sapiens) (UniProt P16581); assay: BSK_3C_Eselectin: BioMAP Diversity Plus: 3C Assay for Eselectin Biomarker Activity (AID 2283015); settings: primary human endothelial cells (HUVEC); actives raise or lower the signal
How it was run: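 HUVEC, 3C stimulation; compound exposure 24 h; E-selectin by ELISA; gain- or loss-of-signal fitted bidirectionally vs DMSO baseline.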

[13] = read-out: Interleukin-1 alpha (IL1a), IL1A (gene 3552); assay: BSK_BE3C_IL1a: BioMAP Diversity Plus: BE3C Assay for Interleukin-1 alpha (IL1a) Biomarker Activity (AID 2283016); settings: primary human bronchial epithelial cells; actives raise or lower the signal
How it was run: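 Signal from IL-1a ELISA, taken 24 h after chemical dosing of human bronchial epithelial cells, is compared with DMSO as baseline using bidirectional curve fitting.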

[14] = read-out: Monocyte Chemoattractant Protein-1 (MCP1), CCL2 (gene 6347); assay: BSK_3C_MCP1: BioMAP Diversity Plus: 3C Assay for Monocyte Chemoattractant Protein-1 (MCP1) Biomarker Activity (AID 2283017); settings: primary human endothelial cells (HUVEC); actives raise or lower the signal
How it was run: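 HUVEC, 3C system; 24 h chemical exposure; MCP-1 by ELISA; bidirectional curve fit vs DMSO baseline.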

[15] = read-out: Monocyte Chemoattractant Protein-1 (MCP1), CCL2 (gene 6347); assay: BSK_4H_MCP1: BioMAP Diversity Plus: 4H Assay for Monocyte Chemoattractant Protein-1 (MCP1) Biomarker Activity (AID 2283018); settings: primary human endothelial cells (HUVEC); actives raise or lower the signal
How it was run: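 Endothelial cells from umbilical vein were treated with test chemical, then after 24 h MCP-1 levels were quantified by ELISA; endpoint values came from bidirectional fitting with DMSO as baseline of activity.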

[16] = target: human Retinoic Acid Receptor gamma (RARg), RARG (gene 5916) (UniProt P13631); assay: ATG_RARg_TRANS: Attagene TRANS-FACTORIAL HepG2 Assay for human Retinoic Acid Receptor gamma (RARg) (AID 2283009; active = hit-call score of the fitted dose curve at least 0.9, where 1 is the maximum)
How it was run: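 TRANS format measured activity of exogenous NR-GAL4 fusion (RARg) in transfected HepG2 liver cells after 24 h dosing. Induced reporter RNA was detected by RT-PCR/capillary electrophoresis fluorescence, analysed in the positive direction against DMSO.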

[17] = target: human RAR-related Orphan Receptor beta (RORb), RORB (gene 6096) (UniProt Q92753); assay: ATG_RORb_TRANS: Attagene TRANS-FACTORIAL HepG2 Assay for human RAR-related Orphan Receptor beta (RORb) (AID 2283010; active = hit-call score of the fitted dose curve at least 0.9, where 1 is the maximum)
How it was run: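 Transfect HepG2 with multiple GAL4-UAS reporter transcription units; dose chemicals for 24 h; isolate RNA, reverse-transcribe and PCR-amplify reporter sequences; label, digest and resolve fragments by capillary electrophoresis; fit increases relative to DMSO.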

[18] = target: human RAR-related Orphan Receptor gamma (RORg), RORC (gene 6097) (UniProt P51449); assay: ATG_RORg_TRANS: Attagene TRANS-FACTORIAL HepG2 Assay for human RAR-related Orphan Receptor gamma (RORg) (AID 2283011; active = hit-call score of the fitted dose curve at least 0.9, where 1 is the maximum)
How it was run: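 Transient MRTU transfection of HepG2 (TRANS format, exogenous NR-Gal4 chimera). 24 h dosing. Total RNA → oligo(dT) RT → PCR → 6-FAM labelling → HpaI cut → CE. Gain vs DMSO.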

[19] = target: human Retinoid X Receptor beta (RXRb), RXRB (gene 6257) (UniProt P28702); assay: ATG_RXRb_TRANS: Attagene TRANS-FACTORIAL HepG2 Assay for human Retinoid X Receptor beta (RXRb) (AID 2283013; active = hit-call score of the fitted dose curve at least 0.9, where 1 is the maximum)
How it was run: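 Chimeric receptor-Gal4 activity was assessed in transiently transfected human HepG2 cells after 24 h exposure. Transcripts from GAL4-UAS reporters were quantified by fluorescent RT-PCR and capillary electrophoresis, with DMSO as negative control and baseline.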

[20] = target: human Peroxisome Proliferator-activated Receptor alpha (PPARa), PPARA (gene 5465) (UniProt Q07869); assay: ATG_PPARa_TRANS: Attagene TRANS-FACTORIAL HepG2 Assay for human Peroxisome Proliferator-activated Receptor alpha (PPARa) (AID 2283001; active = hit-call score of the fitted dose curve at least 0.9, where 1 is the maximum)
How it was run: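 HepG2, transient MRTU transfection, 24 h treatment. RT-PCR → FAM labelling → capillary electrophoresis. Fit vs DMSO, positive direction.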

Measured: AC50

Chain of Retinoic acid receptor alpha (Homo sapiens) (P10276 whole entry, looked up, the tested form may be a part): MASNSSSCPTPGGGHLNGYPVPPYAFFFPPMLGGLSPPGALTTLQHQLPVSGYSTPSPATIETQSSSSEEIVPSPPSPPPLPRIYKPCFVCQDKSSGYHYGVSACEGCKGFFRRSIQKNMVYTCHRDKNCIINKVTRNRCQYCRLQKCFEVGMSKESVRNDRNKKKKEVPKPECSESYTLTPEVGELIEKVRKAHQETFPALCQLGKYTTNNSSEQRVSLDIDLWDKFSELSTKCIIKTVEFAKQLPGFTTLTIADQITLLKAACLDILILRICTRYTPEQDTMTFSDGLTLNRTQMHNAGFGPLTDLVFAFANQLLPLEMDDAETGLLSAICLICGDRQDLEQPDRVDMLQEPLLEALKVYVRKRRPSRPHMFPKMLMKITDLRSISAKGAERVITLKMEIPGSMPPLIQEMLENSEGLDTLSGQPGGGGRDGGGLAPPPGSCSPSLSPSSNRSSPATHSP
Chain of human Peroxisome Proliferator-activated Receptor delta (PPARd), PPARD (gene 5467) (Q03181 whole entry, looked up, the tested form may be a part): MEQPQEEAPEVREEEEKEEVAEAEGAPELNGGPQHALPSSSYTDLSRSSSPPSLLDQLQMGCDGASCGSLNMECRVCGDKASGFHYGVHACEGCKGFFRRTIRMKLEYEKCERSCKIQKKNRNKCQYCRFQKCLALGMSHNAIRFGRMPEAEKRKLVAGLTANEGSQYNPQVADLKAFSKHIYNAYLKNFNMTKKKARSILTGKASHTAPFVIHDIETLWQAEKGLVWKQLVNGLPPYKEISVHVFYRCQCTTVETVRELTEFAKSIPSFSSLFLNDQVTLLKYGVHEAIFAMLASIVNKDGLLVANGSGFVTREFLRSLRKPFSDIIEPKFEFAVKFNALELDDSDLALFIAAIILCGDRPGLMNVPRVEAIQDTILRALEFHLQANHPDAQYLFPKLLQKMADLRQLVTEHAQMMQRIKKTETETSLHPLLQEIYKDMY
Chain of human RAR-related Orphan Receptor gamma (RORg), RORC (gene 6097) (P51449 whole entry, looked up, the tested form may be a part): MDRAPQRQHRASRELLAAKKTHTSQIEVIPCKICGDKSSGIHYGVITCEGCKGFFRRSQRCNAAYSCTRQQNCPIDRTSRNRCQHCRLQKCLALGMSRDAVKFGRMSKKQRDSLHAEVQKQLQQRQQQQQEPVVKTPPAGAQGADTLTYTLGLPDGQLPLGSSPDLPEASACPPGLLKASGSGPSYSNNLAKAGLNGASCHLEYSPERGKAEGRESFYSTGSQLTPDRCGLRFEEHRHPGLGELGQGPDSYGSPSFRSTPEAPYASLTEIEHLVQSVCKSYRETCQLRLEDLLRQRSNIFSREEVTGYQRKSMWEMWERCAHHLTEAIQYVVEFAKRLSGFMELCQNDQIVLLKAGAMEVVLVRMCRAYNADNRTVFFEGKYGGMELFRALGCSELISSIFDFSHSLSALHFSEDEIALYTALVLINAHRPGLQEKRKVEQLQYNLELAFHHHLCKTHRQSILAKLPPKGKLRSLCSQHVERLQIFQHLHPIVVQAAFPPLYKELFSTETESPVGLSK
Chain of human Retinoic Acid Receptor beta (RARb), RARB (gene 5915) (P10826 whole entry, looked up, the tested form may be a part): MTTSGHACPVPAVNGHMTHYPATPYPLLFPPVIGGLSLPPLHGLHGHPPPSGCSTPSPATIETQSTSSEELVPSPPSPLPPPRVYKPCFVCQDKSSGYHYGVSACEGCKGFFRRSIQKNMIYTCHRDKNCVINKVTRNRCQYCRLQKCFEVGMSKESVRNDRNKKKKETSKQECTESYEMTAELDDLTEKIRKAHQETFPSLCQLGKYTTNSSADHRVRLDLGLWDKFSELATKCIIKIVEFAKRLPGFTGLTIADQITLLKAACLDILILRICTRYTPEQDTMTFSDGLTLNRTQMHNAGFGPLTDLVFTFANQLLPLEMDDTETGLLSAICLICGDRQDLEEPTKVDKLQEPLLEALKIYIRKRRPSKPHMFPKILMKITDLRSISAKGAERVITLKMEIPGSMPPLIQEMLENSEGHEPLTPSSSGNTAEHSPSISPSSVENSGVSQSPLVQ
Chain of Retinoic acid receptor RXR-alpha (Homo sapiens) (P19793 whole entry, looked up, the tested form may be a part): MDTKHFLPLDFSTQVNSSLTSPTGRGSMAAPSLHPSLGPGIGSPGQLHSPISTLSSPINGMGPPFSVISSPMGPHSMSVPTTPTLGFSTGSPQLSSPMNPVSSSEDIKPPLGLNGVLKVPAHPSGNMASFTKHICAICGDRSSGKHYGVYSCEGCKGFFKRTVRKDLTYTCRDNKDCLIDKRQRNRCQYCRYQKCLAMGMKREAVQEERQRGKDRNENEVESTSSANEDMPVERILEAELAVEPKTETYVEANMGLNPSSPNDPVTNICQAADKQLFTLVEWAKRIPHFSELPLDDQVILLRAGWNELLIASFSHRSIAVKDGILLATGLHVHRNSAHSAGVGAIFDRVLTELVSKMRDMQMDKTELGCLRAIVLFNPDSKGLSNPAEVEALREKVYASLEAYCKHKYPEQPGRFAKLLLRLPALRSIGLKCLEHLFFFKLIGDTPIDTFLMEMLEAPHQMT
Chain of Nuclear receptor subfamily 1 group I member 2 (Homo sapiens) (O75469 whole entry, looked up, the tested form may be a part): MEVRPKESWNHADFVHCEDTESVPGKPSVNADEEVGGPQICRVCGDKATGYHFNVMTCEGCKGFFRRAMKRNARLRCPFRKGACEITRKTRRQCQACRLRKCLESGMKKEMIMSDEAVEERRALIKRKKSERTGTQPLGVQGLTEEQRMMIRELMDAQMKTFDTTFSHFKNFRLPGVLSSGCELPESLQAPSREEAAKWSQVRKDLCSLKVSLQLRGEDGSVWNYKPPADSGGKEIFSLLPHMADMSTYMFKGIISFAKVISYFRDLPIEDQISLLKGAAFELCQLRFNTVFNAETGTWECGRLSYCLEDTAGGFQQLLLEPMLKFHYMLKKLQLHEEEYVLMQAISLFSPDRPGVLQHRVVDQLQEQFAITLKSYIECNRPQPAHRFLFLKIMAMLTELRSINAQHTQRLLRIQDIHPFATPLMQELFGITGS
Chain of Peroxisome proliferator-activated receptor gamma (Homo sapiens) (P37231 whole entry, looked up, the tested form may be a part): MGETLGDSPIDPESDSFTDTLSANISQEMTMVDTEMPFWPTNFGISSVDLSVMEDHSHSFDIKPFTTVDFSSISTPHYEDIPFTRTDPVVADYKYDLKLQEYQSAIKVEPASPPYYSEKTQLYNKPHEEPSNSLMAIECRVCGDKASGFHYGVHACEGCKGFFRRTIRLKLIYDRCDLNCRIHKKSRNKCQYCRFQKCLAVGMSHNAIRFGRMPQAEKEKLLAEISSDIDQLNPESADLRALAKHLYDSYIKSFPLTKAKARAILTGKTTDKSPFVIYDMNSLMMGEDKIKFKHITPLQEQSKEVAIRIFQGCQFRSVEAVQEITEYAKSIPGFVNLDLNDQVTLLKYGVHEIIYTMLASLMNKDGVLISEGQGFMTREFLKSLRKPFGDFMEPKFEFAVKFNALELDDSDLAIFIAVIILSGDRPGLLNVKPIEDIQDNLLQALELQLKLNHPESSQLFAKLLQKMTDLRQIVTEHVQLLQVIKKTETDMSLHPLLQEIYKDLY
Chain of human RAR-related Orphan Receptor beta (RORb), RORB (gene 6096) (Q92753 whole entry, looked up, the tested form may be a part): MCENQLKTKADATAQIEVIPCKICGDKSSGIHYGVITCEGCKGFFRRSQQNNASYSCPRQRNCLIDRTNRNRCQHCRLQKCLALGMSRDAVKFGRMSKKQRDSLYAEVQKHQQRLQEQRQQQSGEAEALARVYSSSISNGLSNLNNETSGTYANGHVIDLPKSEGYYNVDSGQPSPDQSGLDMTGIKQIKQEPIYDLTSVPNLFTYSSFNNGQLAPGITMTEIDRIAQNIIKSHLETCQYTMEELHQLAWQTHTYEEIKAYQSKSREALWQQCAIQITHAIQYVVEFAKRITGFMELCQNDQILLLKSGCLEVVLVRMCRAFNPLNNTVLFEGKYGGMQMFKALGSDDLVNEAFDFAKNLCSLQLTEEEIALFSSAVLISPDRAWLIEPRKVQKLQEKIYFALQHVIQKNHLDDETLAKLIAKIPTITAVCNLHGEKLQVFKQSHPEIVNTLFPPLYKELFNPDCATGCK
Chain of human Retinoic Acid Receptor gamma (RARg), RARG (gene 5916) (P13631 whole entry, looked up, the tested form may be a part): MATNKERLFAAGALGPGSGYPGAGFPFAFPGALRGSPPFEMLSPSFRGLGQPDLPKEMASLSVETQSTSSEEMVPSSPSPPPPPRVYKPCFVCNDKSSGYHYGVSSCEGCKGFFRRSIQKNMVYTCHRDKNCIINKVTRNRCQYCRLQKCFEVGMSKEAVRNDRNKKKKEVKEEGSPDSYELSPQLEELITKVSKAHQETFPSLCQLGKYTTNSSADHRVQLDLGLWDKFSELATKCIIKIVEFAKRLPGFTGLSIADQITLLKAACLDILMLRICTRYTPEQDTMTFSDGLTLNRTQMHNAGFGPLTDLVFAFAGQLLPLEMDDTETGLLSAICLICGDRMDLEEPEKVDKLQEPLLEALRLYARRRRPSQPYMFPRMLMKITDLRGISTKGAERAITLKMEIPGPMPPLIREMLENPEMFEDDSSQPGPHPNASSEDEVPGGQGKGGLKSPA
Chain of human Thyroid Receptor alpha (THRa1), THRA (gene 7067) (P10827 whole entry, looked up, the tested form may be a part): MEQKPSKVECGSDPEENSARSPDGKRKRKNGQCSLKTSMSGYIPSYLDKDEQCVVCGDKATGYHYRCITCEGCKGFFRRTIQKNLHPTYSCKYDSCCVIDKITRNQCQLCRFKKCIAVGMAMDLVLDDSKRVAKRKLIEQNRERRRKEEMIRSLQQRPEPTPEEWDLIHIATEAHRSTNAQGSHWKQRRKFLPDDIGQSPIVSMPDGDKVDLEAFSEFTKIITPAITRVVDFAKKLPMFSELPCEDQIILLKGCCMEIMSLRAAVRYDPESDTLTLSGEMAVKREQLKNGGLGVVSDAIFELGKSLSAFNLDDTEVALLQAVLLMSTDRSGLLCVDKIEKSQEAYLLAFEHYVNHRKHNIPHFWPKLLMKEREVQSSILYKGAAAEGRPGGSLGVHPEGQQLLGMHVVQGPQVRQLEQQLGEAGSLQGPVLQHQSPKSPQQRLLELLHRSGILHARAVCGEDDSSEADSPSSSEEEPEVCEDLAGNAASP

CCOP(=S)(OCC)SCCSCC
inactive: [1] | [2] | [3] | [4] | [5] | [6] | [7] | [8] | [9] | [10] | [11] | [12] | [13] | [14] | [15]

O=[N+]([O-])c1cc(C(F)(F)F)c(Cl)c([N+](=O)[O-])c1Nc1ncc(C(F)(F)F)cc1Cl
active: [1] 1.46 µM and 2.82 µM | [2] 1.39 µM and 3.07 µM | [4] 3.09 µM and 3.8 µM | [7] 589 nM and 1.47 µM | [8] 0.651 µM | [9] 2.86 µM | [12] 1.47 µM and 3.24 µM | [13] 1.95 µM and 6.28 µM | [14] 3.5 µM and 4.23 µM | [15] 738 nM and 3.46 µM
inactive: [3] | [5] | [6] | [8] | [9] | [16] | [17] | [18] | [10] | [19] | [11]

CN(C)NC(=O)CCC(=O)O
inactive: [1] | [2] | [3] | [4] | [6] | [7] | [8] | [17] | [18] | [11] | [12] | [13] | [14] | [15]

COc1cc(OC)nc(Sc2cccc(Cl)c2C(=O)O)n1
inactive: [1] | [2] | [20] | [4] | [7] | [8] | [18] | [11] | [12] | [13] | [14] | [15]

CC(C)[C@H](C(=O)O[C@H](C#N)c1cccc(Oc2ccccc2)c1)c1ccc(Cl)cc1
inactive: [1] | [2] | [3] | [4] | [18] | [10] | [11] | [12] | [13] | [14] | [15]
active: [7] 6.57 µM | [8] 9.37 µM | [9] 5 µM

COP(=O)(OC)C(O)C(Cl)(Cl)Cl (stereo not drawn)
active: [6] 78.9 µM | [8] 72.2 µM
inactive: [1] | [2] | [3] | [4] | [5] | [7] | [9] | [16] | [17] | [18] | [10] | [11] | [12] | [13] | [14] | [15]

CCc1cccc(CC)c1N(COC)C(=O)CCl
active: [1] 31.4 µM | [2] 22.4 µM | [7] 28.5 µM | [8] 1.79 µM | [12] 21.2 µM | [14] 14.4 µM | [15] 22 µM
inactive: [3] | [4] | [9] | [16] | [10] | [11] | [13]
